From PubChem BioAssay (NCATS)
Inconclusive results are not listed. Where a call stands in place of a potency, no number is given. The source made the active and inactive calls. Unless noted, calls follow the shape of the dose curve; as a rule, active = well fitted curve in the direction sought with a large enough effect; inconclusive = small, poorly fitted or top-dose-only effect, or another doubt; inactive = no such curve, though single readings can be large; an effect the other way counts as inactive or inconclusive.

How the values were obtained:
[1] = target: ATP-dependent 6-phosphofructokinase (Trypanosoma brucei brucei) (UniProt O15648); assay: qHTS Assay to Find Inhibitors of T. brucei phosphofructokinase: hit validation (AID 492961);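 also: luminescence reports ADP formed as PFK phosphorylates fructose-6-phosphate with ATP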
How it was run: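 Measures ADP output of PFK (1.25 nM) at 0.1 mM ATP, 0.5 mM F6P, pH 8.0 TEA buffer with 5 mM MgCl2. No-enzyme wells define full inhibition; uninhibited enzyme wells define zero.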

[2] = target: Ubiquitin carboxyl-terminal hydrolase 1 (Homo sapiens) (UniProt O94782); assay: Inhibitors of USP1/UAF1: Pilot qHTS (AID 504865);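 also: rhodamine fluorescence freed from ubiquitin-rhodamine substrate followed over time; top concentration of the series differs between compounds; nearly all actives have a fitted effect of over 35% in size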
How it was run: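 Deubiquitinase activity followed as kinetic rhodamine fluorescence release from 150 nM Ub-Rho. 1 nM USP1/UAF1 with compound, after 15 min room-temperature preincubation, in HEPES pH 7.8 buffer containing TCEP, EDTA, BSA and Tween-20.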

[3] = target: Luciferin 4-monooxygenase (Photinus pyralis) (UniProt P08659); assay: Biochemical firefly luciferase enzyme assay for NPC (AID 624030);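 also: purified P. pyralis luciferase at 10 nM with luciferin and ATP substrate; nearly all actives have a fitted effect of over 70% in size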
How it was run: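 Direct inhibition of firefly luciferase enzyme (10 nM final, 50 mM Tris Acetate) assessed by luminescence within 5 minutes. Percent activity scaled between DMSO and PTC124 positive control, with concentration-effect curves classified by fit quality and response.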

[4] = S16 Schwann cell PMP22 intronic element firefly luciferase assay (AID 624032); also: nearly all actives have a fitted effect of over 30% in size
How it was run: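 Luciferase reporter of PMP22 intronic-element expression in stably transfected S16 rat Schwann cells, read by ONE-Glo luminescence after 24 h compound exposure at 37 C. Activity scaled between DMSO (0%) and positive-control PTC124; concentration-effect curves quality-classified.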

[5] = S16 Schwann cell PMP22 intronic element beta-lactamase assay (AID 624044; calls by dose curve; also: nearly all actives have a fitted effect of over 15% in size)
How it was run: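 Beta-lactamase reporter under a PMP22 intronic regulatory element in stable S16 rat Schwann cells; 24 h compound exposure. 460 nm blue signal normalized between DMSO (0%) and potassium clavulanate, with 535 nm FRET tracking viability; curves classed by r2 and response.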

Furin (Homo sapiens) = Furin (Homo sapiens) (UniProt P09958); assay: Furin counterscreen qHTS for Zika virus inhibitors (AID 1347149);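 also: purified recombinant full-length human furin enzyme at 5 nM; fluorescence gain from furin cutting a BOC-RVRR-AMC peptide substrate over 15 min; top concentration of the series differs between compounds; nearly all actives have a fitted effect of over 70% in size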
How it was run: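 Counterscreen measures cleavage of 2 microM BOC-RVRR-AMC, below its ~15 microM Km, by 5 nM full-length human furin at pH 7.0 after a 15-min compound preincubation. Inhibition derives from the 15-min fluorescence increase at 37C.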

[6] = Vero cells viability qHTS for Zika virus inhibitors (AID 1347167)
How it was run: (§1)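 Luminescent ATP readout (CellTiter Glo) after 30 min at 37 degrees C gives viability; cells in DMEM + 4% FBS were treated 24 to 48 hours with compound, following overnight attachment.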

[7] = HepG2 cells viability qHTS for Zika virus inhibitors (AID 1347168)
How it was run: as §1

[8] = Tertiary RLuc qRT-PCR qHTS assay for Zika virus inhibitors (AID 1347169); also: potency is read from the fitted curve at half-maximal effect; nearly all actives have a fitted effect of over 55% in size
How it was run: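 Orthogonal cell-based readout: luminescence measured 1-1.5 hrs after adding live-cell Renilla substrate to Vero cells that had been infected with ZIKV-RLuc (MOI 1-2) post-compound, incubated 48-72 hrs at 37 degrees C.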

[9] = Primary qHTS for inhibitors of SARS-S pseudo-typed particle cell entry (AID 1479145; calls by dose curve; also: nearly all actives have a fitted effect of over 45% in size)
[10] = Primary qHTS for inhibitors of MERS-S pseudo-typed particle cell entry (AID 1479149; calls by dose curve; also: nearly all actives have a fitted effect of over 60% in size)
[11] = Primary qHTS to identify inhibitors of SARS-CoV-2 cell entry (AID 1645846; calls by dose curve; also: nearly all actives have a fitted effect of over 45% in size); settings: activity change, negative = inhibition: at 57.1 µM (top of the series) unless noted
How it was run: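 Entry measured by luciferase signal 48 h after adding SARS-CoV-2-S pseudotyped MLV particles to HEK293-ACE2 cells preincubated 1 h with compounds. Normalisation: bald particles and spike particles.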

[12] = target: Glutathione peroxidase 1 (Homo sapiens) (UniProt P07203); assay: Primary qHTS Assay for Inhibitors of Recombinant Selenoprotein Glutathione Peroxidase 1 (GPX1) (AID 1845191); also: nearly all actives have a fitted effect of over 65% in size
How it was run: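 NADPH consumption tracked by fluorescence at 340/450 nm between t=0 and t=15 min, room temperature. Final mix: 10 nM GPX1, 100 nM glutathione reductase, 1 mM GSH, 0.5 mM NADPH, 0.5 mM cumene hydroperoxide, 0.01% BSA; 30 min compound–enzyme preincubation.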

[13] = target: Phospholipid hydroperoxide glutathione peroxidase GPX4 (Homo sapiens) (UniProt P36969); assay: Primary qHTS Assay for Inhibitors of Recombinant Selenoprotein Glutathione Peroxidase 4 (GPX4) (AID 1845192); also: nearly all actives have a fitted effect of over 65% in size
How it was run: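 NADPH consumption followed by fluorescence at 340/450 nm, t=0 and after 15 min at room temperature. Reaction started with cumene hydroperoxide (0.5 mM final) after 30 min compound–GPX4 preincubation; final 200 nM GPX4, 100 nM GR, 1 mM GSH, 0.5 mM NADPH.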

3D7 = assay: qHTS profiling for inhibitors of Plasmodium falciparum proliferation (AID 504749); also: nearly all actives have a fitted effect of over 60% in size; settings: P. falciparum in erythrocytes, SYBR Green DNA, 72 h; series mostly up to 28.7 µM
How it was run: (§2)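 SYBR Green fluorescence of parasite DNA, read after lysis and overnight dark incubation, measured growth over 72 h in erythrocyte culture at 0.3% parasitemia and 2.5% hematocrit. Data normalised to DMSO and 0.29 uM artemisinin, with plate-drift correction.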

AA1029 = assay: as above; settings: P. falciparum in erythrocytes, SYBR Green DNA, 72 h; series mostly up to 28.7 µM
How it was run: as §2

AS120 = assay: as above; settings: P. falciparum in erythrocytes, SYBR Green DNA, 72 h; series mostly up to 28.7 µM
How it was run: as §2

ATS189 = assay: as above; settings: P. falciparum in erythrocytes, SYBR Green DNA, 72 h; series mostly up to 28.7 µM
How it was run: as §2

ATS95 = assay: as above; settings: P. falciparum in erythrocytes, SYBR Green DNA, 72 h; series mostly up to 28.7 µM
How it was run: as §2

C2A = assay: as above; settings: P. falciparum in erythrocytes, SYBR Green DNA, 72 h; series mostly up to 28.7 µM
How it was run: as §2

CP185 = assay: as above; settings: P. falciparum in erythrocytes, SYBR Green DNA, 72 h; series mostly up to 28.7 µM
How it was run: as §2

CP191 = assay: as above; settings: P. falciparum in erythrocytes, SYBR Green DNA, 72 h; series mostly up to 28.7 µM
How it was run: as §2

CP192 = assay: as above; settings: P. falciparum in erythrocytes, SYBR Green DNA, 72 h; series mostly up to 28.7 µM
How it was run: as §2

CP194 = assay: as above; settings: P. falciparum in erythrocytes, SYBR Green DNA, 72 h; series mostly up to 28.7 µM
How it was run: as §2

CP201 = assay: as above; settings: P. falciparum in erythrocytes, SYBR Green DNA, 72 h; series mostly up to 28.7 µM
How it was run: as §2

CP203 = assay: as above; settings: P. falciparum in erythrocytes, SYBR Green DNA, 72 h; series mostly up to 28.7 µM
How it was run: as §2

CP211 = assay: as above; settings: P. falciparum in erythrocytes, SYBR Green DNA, 72 h; series mostly up to 28.7 µM
How it was run: as §2

CP215 = assay: as above; settings: P. falciparum in erythrocytes, SYBR Green DNA, 72 h; series mostly up to 28.7 µM
How it was run: as §2

CP217 = assay: as above; settings: P. falciparum in erythrocytes, SYBR Green DNA, 72 h; series mostly up to 28.7 µM
How it was run: as §2

CP237 = assay: as above; settings: P. falciparum in erythrocytes, SYBR Green DNA, 72 h; series mostly up to 28.7 µM
How it was run: as §2

CP238 = assay: as above; settings: P. falciparum in erythrocytes, SYBR Green DNA, 72 h; series mostly up to 28.7 µM
How it was run: as §2

CP247 = assay: as above; settings: P. falciparum in erythrocytes, SYBR Green DNA, 72 h; series mostly up to 28.7 µM
How it was run: as §2

Chain of Ubiquitin carboxyl-terminal hydrolase 1 (Homo sapiens) (O94782 whole entry, looked up): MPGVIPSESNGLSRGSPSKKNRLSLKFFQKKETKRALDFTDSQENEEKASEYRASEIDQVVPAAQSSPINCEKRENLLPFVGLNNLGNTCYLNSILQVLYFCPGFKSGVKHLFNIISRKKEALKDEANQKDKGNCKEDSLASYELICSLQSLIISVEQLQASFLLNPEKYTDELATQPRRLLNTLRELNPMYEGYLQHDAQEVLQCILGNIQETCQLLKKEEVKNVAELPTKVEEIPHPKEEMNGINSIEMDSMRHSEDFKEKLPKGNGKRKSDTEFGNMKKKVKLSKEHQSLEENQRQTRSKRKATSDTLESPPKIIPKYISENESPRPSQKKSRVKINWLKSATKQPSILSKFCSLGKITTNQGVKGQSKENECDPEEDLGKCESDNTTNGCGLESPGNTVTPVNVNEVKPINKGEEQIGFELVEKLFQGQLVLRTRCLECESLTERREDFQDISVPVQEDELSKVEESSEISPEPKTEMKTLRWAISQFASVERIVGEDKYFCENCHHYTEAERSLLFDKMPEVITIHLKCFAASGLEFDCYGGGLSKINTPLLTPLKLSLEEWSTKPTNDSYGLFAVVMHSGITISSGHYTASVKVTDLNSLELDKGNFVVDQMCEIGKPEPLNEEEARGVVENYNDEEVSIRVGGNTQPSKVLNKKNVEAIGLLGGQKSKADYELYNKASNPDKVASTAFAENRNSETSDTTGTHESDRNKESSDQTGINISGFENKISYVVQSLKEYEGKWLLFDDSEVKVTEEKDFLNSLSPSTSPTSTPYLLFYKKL
Chain of Glutathione peroxidase 1 (Homo sapiens) (P07203 whole entry, looked up): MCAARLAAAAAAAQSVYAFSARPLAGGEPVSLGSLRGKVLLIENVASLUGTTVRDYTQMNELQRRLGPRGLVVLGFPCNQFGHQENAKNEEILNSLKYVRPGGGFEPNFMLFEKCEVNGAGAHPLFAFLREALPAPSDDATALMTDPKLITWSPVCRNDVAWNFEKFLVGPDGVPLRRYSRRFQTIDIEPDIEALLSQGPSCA
Chain of Phospholipid hydroperoxide glutathione peroxidase GPX4 (Homo sapiens) (P36969 whole entry, looked up): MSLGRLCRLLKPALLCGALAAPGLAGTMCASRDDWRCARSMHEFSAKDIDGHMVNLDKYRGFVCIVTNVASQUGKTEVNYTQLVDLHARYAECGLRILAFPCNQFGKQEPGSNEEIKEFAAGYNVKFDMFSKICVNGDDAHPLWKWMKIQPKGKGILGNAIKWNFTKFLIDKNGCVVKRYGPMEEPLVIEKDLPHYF
Chain of Luciferin 4-monooxygenase (Photinus pyralis) (P08659 whole entry, looked up): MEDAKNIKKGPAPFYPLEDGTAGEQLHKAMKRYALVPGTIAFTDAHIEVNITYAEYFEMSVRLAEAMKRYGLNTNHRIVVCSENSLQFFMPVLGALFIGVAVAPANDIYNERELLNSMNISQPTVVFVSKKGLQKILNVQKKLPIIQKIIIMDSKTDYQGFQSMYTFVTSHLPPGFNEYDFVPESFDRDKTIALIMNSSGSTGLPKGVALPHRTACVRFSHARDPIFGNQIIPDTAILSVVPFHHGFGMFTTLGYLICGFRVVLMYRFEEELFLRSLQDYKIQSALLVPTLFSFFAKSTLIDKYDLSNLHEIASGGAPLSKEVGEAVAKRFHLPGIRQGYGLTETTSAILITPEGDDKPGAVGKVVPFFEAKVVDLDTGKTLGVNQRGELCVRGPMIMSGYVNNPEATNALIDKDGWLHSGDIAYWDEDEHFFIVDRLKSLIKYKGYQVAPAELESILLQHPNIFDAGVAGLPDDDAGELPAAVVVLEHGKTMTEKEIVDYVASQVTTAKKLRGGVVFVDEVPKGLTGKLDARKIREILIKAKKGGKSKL
Chain of Furin (Homo sapiens) (P09958 whole entry, looked up): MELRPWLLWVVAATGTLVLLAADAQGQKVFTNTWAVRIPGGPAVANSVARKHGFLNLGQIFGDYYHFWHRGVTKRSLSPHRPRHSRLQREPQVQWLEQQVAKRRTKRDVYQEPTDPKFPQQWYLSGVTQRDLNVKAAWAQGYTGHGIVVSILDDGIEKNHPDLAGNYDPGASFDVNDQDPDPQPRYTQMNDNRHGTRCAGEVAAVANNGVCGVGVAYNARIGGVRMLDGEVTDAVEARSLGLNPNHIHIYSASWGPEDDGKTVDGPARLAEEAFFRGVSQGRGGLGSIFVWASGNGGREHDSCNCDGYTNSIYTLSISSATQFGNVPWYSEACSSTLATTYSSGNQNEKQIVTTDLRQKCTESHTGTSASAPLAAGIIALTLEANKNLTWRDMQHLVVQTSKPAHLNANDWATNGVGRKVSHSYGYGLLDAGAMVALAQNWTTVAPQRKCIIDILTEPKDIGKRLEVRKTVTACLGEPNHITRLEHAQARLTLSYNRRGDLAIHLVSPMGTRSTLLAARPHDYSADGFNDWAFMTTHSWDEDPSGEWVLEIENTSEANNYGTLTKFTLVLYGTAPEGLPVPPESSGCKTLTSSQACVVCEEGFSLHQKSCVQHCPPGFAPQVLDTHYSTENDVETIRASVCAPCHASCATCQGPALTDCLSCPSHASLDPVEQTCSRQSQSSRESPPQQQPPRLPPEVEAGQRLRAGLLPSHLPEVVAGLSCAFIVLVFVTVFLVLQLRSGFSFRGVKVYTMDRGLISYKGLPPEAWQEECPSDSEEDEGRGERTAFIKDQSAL
Chain of ATP-dependent 6-phosphofructokinase (Trypanosoma brucei brucei) (O15648 whole entry, looked up): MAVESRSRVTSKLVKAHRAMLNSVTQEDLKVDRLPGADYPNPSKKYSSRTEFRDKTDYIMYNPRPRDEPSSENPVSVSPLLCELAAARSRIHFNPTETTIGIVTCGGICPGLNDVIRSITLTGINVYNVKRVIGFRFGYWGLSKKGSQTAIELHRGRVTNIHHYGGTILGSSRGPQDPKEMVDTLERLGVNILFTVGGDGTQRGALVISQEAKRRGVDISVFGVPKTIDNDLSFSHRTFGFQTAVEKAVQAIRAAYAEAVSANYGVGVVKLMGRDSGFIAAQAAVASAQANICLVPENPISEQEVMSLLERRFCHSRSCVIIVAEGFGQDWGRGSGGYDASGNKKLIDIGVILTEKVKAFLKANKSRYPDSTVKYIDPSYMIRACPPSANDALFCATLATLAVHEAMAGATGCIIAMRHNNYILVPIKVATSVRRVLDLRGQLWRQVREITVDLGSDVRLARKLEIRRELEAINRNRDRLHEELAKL

**Q.** What does the source list for `CO[C@H]1[C@@H](O)CC(OC2[C@@H](O)CC(OC3[C@@H](O)C[C@H](OC4CC[C@@]5(C)C(CCC6C5CC(O)[C@]5(C)[C@H](C7=CC(=O)OC7)CCC65O)C4)O[C@@H]3C)O[C@@H]2C)O[C@@H]1C` (some centres not stated)?
**A.** Potency [1]: inactive; Potency [2]: inactive; Potency [3]: inactive; Potency [4]: inactive; Potency [5]: inactive; Potency (Furin (Homo sapiens)): inactive; Potency [6]: inactive; Potency [7]: inactive; Potency [8]: 240 nM (active); Potency [9]: inactive; Potency [10]: inactive; activity change, negative = inhibition [11]: -97.7% [at 114 µM]; Potency [12]: inactive; Potency [13]: inactive; Potency (3D7): inactive; Potency (AA1029): inactive; Potency (AS120): inactive; Potency (ATS189): inactive; Potency (ATS95): inactive; Potency (C2A): inactive; Potency (CP185): inactive; Potency (CP191): inactive; Potency (CP192): inactive; Potency (CP194): inactive; Potency (CP201): inactive; Potency (CP203): inactive; Potency (CP211): inactive; Potency (CP215): inactive; Potency (CP217): inactive; Potency (CP237): inactive; Potency (CP238): inactive; Potency (CP247): inactive
